Results taken from the supplement of paper PMC11628255, “Interference of metal ions on the bioluminescent signal of firefly, Renilla, and NanoLuc luciferases in high-throughput screening assays” (Frontiers in Chemistry, 2024).
± gives the standard deviation of the averaged measurements.

Assays:
[1] = test system: NanoLuc luciferase (NLuc); experiment: residual bioluminescent signal relative to negative (DMSO) control; higher = less interference (more residual luciferase signal)
Procedure, shortened: (§1)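 In triplicate wells of 384-well plates, each metal salt (0.01, 1 and 5 mM final, prepared in water) was pre-incubated with purified firefly, NanoLuc or Renilla luciferase for 10 min at room temperature in either screening or HEPES buffer. Readings of luminescence were taken 10 min after the substrate went in. The residual signal for a well is its luminescence relative to the mean of vehicle-only wells on the same plate, as a percentage.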

[2] = test system: Renilla luciferase (RLuc); experiment: as above
Procedure, shortened: as §1

[3] = metal salt concentration 0.01 mM, HEPES conditions (100 mM HEPES, 0.1% BSA, pH 7.5)
[4] = metal salt concentration 0.01 mM, screening conditions (PBS, 0.1% BSA, pH 7.4)
[5] = metal salt concentration 1 mM, HEPES conditions (100 mM HEPES, 0.1% BSA, pH 7.5)
[6] = metal salt concentration 1 mM, screening conditions (PBS, 0.1% BSA, pH 7.4)
[7] = metal salt concentration 5 mM, HEPES conditions (100 mM HEPES, 0.1% BSA, pH 7.5)
[8] = metal salt concentration 5 mM, screening conditions (PBS, 0.1% BSA, pH 7.4)
[9] = metal salt concentration 0.01 mM, HEPES conditions (100 mM HEPES, 0.05% BSA, 0.3 M sodium ascorbate, pH 7.5)
[10] = metal salt concentration 0.01 mM, screening conditions (50 mM Tris-HCl, […] KH2PO4, […] NaCl, 0.25 mM EDTA, 0.1% BSA, 0.3 M sodium ascorbate, pH 7.4)
[11] = metal salt concentration 1 mM, HEPES conditions (100 mM HEPES, 0.05% BSA, 0.3 M sodium ascorbate, pH 7.5)
[12] = metal salt concentration 1 mM, screening conditions (50 mM Tris-HCl, […] KH2PO4, […] NaCl, 0.25 mM EDTA, 0.1% BSA, 0.3 M sodium ascorbate, pH 7.4)
[13] = metal salt concentration 5 mM, HEPES conditions (100 mM HEPES, 0.05% BSA, 0.3 M sodium ascorbate, pH 7.5)
[14] = metal salt concentration 5 mM, screening conditions (50 mM Tris-HCl, […] KH2PO4, […] NaCl, 0.25 mM EDTA, 0.1% BSA, 0.3 M sodium ascorbate, pH 7.4)

SMILES	residual bioluminescent signal [1, 3] [%]	residual bioluminescent signal [1, 4] [%]	residual bioluminescent signal [1, 5] [%]	residual bioluminescent signal [1, 6] [%]	residual bioluminescent signal [1, 7] [%]	residual bioluminescent signal [1, 8] [%]	residual bioluminescent signal [2, 9] [%]	residual bioluminescent signal [2, 10] [%]	residual bioluminescent signal [2, 11] [%]	residual bioluminescent signal [2, 12] [%]	residual bioluminescent signal [2, 13] [%]	residual bioluminescent signal [2, 14] [%]
O=[N+]([O-])[O-].O=[N+]([O-])[O-].O=[N+]([O-])[O-].[Al+3] [aluminium nitrate]	95.9 ± 2.5	100 ± 2.5	68.7 ± 3.2	89.9 ± 5.7	107 ± 1.8	103 ± 4.9	85.7 ± 7.3	91.1 ± 1	7.39 ± 0.84	90.2 ± 1.4	103 ± 2.5	94.2 ± 6.2
O=[N+]([O-])[O-].O=[N+]([O-])[O-].[Cu+2] [copper(II) nitrate]							99.3 ± 10	104 ± 6.5	0.774 ± 0.61	0.583 ± 0.34	0.774 ± 0.24	0.897 ± 0.62
O=[N+]([O-])[O-].[Li+] [lithium nitrate]	93.22 ± 0.49	96.7 ± 1	97 ± 3.4	95.4 ± 4.8	102 ± 3.7	97.1 ± 3.3	88.6 ± 6.9	87.4 ± 5.8	94.2 ± 14	86.8 ± 1.4	97.7 ± 6.4	88.5 ± 5.5
O=[N+]([O-])[O-].O=[N+]([O-])[O-].O=[N+]([O-])[O-].[Ga+3] [gallium(III) nitrate]							105 ± 12	98.9 ± 6	10.6 ± 0.8	112 ± 11	3.03 ± 1.8	1.92 ± 1.4
O=[N+]([O-])[O-].O=[N+]([O-])[O-].[Cd+2] [cadmium nitrate]	93.8 ± 1.4	98.2 ± 1.1	74.64 ± 0.51	62.1 ± 7.8	84.1 ± 2.6	22.1 ± 1.6	100 ± 15	102 ± 9.5	11.8 ± 0.97	45.6 ± 6.1	1.41 ± 0.32	12.2 ± 3.1
O=[N+]([O-])[O-].[Ag+] [silver nitrate]		28 ± 4.6		1.98 ± 0.46		2.05 ± 0.58						
O=[N+]([O-])[O-].[K+] [potassium nitrate]	95.2 ± 2.4	104 ± 1.6	90.9 ± 1.1	94.9 ± 3.4	101 ± 2	101 ± 4.7	110 ± 7.7	101 ± 7.9	104 ± 1.4	108 ± 11	109 ± 5.3	102 ± 3.8
[Cl][Sn][Cl] [tin(II) chloride]							103 ± 4.7	96.3 ± 7.4	103 ± 11	95.3 ± 12	92.9 ± 2.4	11.3 ± 2.3
O=[N+]([O-])[O-].O=[N+]([O-])[O-].[Ni+2] [nickel(II) nitrate]	89 ± 2	94.5 ± 3.8	87.6 ± 4.2	91.4 ± 1.8	89.9 ± 2.2	78.1 ± 3.4	82.5 ± 12	99.08 ± 0.95	57.9 ± 4.5	79.3 ± 3.2	22.4 ± 2.8	52.7 ± 11
O=[N+]([O-])[O-].O=[N+]([O-])[O-].[Ca+2] [calcium nitrate]							83 ± 5.8	79.9 ± 9.1	92.3 ± 4.3	86.7 ± 4.6	106 ± 6.2	19.5 ± 7.2
O=[N+]([O-])[O-].O=[N+]([O-])[O-].[Zn+2] [zinc nitrate]							86 ± 1.9	96.8 ± 8.7	11.8 ± 2.2	85.7 ± 3.5	1.13 ± 0.12	14.9 ± 12
O=[N+]([O-])[O-].O=[N+]([O-])[O-].[Pb+2] [lead(II) nitrate]							102 ± 1.7	112 ± 8.2	42.9 ± 4.4	69.9 ± 14	30.2 ± 3.3	5.96 ± 0.97
O=[N+]([O-])[O-].[Na+] [sodium nitrate]							93.9 ± 5.2	101 ± 3.4	96.7 ± 2.8	97.6 ± 5.2	109 ± 7.3	107 ± 2.8
